Assay results as given in ChEMBL document CHEMBL2218924, “A broad activity screen in support of a chemogenomic map for kinase signalling research and drug discovery” (Biochem J, 2013).

How the values were obtained:
[1] = target: Ephrin type-A receptor 5 (Homo sapiens) (UniProt P54756); details: at 1 µM
[2] = target: Ephrin type-A receptor 5 (Homo sapiens) (UniProt P54756); details: at 10 µM
[3] = target: Ephrin type-A receptor 7 (Homo sapiens) (UniProt Q15375); details: at 1 µM
[4] = target: Ephrin type-A receptor 7 (Homo sapiens) (UniProt Q15375); details: at 10 µM
[5] = target: T1, Ephrin type-B receptor 1 (Homo sapiens) (UniProt P54762); details: at 1 µM
T1 sequence (whole entry): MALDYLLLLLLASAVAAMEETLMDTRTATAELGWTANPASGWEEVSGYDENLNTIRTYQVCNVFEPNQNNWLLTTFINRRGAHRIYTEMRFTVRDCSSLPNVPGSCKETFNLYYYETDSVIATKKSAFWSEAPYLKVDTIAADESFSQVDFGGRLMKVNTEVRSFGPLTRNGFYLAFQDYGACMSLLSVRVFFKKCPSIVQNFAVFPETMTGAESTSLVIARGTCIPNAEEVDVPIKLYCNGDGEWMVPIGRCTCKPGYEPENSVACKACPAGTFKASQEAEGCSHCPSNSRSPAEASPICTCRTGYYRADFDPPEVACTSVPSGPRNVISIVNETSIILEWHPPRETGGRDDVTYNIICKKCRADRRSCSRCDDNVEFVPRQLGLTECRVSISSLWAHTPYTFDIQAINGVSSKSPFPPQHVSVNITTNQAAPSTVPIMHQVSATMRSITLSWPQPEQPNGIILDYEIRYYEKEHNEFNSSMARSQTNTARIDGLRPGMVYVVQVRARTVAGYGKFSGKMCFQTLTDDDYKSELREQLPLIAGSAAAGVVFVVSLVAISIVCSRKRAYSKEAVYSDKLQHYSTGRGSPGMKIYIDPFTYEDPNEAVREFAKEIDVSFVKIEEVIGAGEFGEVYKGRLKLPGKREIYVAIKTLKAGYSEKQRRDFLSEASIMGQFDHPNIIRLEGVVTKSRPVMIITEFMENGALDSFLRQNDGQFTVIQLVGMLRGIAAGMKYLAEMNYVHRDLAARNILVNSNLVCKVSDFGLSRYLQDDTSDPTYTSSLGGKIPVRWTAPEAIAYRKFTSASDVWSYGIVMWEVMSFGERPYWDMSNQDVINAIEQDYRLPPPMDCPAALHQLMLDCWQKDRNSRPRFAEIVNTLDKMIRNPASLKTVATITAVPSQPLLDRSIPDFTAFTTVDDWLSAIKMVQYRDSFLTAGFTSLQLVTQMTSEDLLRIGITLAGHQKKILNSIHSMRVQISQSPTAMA

[6] = target: T1, Ephrin type-B receptor 1 (Homo sapiens); details: at 10 µM
[7] = target: T2, Ephrin type-B receptor 4 (Homo sapiens) (UniProt P54760); details: at 1 µM
T2 sequence (whole entry): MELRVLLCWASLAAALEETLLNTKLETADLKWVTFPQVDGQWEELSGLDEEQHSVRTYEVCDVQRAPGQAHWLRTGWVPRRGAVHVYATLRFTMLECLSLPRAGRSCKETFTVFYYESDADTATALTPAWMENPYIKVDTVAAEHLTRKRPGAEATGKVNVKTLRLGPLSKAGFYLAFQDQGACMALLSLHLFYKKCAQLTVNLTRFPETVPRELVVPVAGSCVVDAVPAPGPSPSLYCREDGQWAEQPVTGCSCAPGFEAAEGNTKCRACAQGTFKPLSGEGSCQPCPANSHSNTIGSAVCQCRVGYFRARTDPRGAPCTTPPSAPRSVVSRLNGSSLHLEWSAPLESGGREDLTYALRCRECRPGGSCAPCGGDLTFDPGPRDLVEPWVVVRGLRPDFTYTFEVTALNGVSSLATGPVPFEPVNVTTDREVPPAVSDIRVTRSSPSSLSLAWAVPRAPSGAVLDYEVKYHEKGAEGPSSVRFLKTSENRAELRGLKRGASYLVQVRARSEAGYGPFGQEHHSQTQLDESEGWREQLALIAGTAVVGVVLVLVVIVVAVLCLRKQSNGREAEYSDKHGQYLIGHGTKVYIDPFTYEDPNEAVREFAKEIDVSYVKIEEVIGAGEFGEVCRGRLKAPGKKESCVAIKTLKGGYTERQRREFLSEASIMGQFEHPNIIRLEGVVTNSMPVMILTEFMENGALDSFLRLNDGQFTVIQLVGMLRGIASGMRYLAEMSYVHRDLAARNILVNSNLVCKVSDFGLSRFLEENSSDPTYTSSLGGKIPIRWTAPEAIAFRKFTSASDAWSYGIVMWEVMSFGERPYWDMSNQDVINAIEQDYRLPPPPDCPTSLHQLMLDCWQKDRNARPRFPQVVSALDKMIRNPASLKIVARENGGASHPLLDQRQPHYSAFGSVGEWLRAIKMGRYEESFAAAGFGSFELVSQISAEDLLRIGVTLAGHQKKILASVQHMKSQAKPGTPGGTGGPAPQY

[8] = target: T2, Ephrin type-B receptor 4 (Homo sapiens); details: at 10 µM
[9] = target: Receptor tyrosine-protein kinase erbB-4 (Homo sapiens) (UniProt Q15303); details: at 1 µM
Receptor tyrosine-protein kinase erbB-4 (Homo sapiens), sequence (Q15303 whole entry): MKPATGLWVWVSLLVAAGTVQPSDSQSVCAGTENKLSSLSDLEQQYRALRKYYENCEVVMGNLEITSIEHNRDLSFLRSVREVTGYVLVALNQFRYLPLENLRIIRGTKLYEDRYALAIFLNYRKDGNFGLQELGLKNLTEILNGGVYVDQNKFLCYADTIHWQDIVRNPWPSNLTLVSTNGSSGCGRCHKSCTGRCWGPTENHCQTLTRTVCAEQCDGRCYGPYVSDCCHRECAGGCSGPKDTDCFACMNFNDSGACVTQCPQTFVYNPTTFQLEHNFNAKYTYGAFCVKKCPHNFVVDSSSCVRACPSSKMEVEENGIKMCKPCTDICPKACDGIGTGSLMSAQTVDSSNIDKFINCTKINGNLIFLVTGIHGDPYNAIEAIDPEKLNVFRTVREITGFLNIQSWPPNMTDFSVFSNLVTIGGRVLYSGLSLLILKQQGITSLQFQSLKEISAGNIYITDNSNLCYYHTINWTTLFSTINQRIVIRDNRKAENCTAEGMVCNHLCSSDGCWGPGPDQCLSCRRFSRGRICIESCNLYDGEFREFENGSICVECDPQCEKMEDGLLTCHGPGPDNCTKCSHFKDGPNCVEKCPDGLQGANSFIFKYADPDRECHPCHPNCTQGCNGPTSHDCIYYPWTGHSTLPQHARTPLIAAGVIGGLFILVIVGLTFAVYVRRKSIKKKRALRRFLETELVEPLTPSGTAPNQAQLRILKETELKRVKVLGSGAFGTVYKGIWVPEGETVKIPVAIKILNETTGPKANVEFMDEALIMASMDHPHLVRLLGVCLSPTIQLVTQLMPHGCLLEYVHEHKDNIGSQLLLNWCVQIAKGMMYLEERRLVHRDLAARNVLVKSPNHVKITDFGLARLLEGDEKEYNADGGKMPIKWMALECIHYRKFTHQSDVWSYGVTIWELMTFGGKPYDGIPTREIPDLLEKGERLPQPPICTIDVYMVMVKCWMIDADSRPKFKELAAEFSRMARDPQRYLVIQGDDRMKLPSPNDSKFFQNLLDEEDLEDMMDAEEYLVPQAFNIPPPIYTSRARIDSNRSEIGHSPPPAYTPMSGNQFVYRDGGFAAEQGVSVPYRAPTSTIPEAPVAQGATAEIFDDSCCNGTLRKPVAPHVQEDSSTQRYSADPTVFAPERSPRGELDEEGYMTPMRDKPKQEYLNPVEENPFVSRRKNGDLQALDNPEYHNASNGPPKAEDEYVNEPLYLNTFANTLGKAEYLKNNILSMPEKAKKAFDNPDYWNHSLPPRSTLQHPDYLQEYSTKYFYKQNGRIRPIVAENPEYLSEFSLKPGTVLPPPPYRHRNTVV

[10] = target: Receptor tyrosine-protein kinase erbB-4 (Homo sapiens) (UniProt Q15303); details: at 10 µM
[11] = target: Focal adhesion kinase 1 (Homo sapiens) (UniProt Q05397); details: at 1 µM
Focal adhesion kinase 1 (Homo sapiens), sequence (Q05397 2-1052 limits assumed): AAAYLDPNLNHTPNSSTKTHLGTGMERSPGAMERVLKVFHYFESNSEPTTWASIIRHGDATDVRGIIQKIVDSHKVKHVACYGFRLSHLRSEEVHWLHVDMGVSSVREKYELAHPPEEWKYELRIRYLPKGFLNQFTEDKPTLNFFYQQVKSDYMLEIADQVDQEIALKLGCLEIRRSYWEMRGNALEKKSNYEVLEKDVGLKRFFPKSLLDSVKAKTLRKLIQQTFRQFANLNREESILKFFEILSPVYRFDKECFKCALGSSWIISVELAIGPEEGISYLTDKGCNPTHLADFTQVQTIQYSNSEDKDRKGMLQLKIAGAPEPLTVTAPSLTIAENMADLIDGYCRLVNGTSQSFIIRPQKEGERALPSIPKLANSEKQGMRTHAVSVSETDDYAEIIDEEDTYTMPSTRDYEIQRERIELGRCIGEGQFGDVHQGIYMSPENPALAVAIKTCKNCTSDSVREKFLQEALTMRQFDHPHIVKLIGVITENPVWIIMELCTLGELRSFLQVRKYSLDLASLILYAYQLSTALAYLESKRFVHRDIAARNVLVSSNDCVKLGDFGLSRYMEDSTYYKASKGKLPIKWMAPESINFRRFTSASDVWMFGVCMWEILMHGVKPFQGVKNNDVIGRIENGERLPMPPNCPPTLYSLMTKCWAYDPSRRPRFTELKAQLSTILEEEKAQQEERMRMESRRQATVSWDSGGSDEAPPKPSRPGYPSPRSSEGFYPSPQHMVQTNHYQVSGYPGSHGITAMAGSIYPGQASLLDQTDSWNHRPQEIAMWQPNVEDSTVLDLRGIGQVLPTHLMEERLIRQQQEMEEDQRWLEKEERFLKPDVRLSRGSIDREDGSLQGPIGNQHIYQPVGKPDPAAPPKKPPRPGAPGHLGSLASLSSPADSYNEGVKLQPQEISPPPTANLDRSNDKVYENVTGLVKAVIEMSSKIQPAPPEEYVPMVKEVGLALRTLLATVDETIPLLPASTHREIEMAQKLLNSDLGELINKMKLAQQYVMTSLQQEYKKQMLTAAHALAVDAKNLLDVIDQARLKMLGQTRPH

[12] = target: Ephrin type-A receptor 4 (Homo sapiens) (UniProt P54764); details: at 1 µM
[13] = target: T3, Ephrin type-A receptor 8 (Homo sapiens) (UniProt P29322); details: at 1 µM
T3 sequence (whole entry): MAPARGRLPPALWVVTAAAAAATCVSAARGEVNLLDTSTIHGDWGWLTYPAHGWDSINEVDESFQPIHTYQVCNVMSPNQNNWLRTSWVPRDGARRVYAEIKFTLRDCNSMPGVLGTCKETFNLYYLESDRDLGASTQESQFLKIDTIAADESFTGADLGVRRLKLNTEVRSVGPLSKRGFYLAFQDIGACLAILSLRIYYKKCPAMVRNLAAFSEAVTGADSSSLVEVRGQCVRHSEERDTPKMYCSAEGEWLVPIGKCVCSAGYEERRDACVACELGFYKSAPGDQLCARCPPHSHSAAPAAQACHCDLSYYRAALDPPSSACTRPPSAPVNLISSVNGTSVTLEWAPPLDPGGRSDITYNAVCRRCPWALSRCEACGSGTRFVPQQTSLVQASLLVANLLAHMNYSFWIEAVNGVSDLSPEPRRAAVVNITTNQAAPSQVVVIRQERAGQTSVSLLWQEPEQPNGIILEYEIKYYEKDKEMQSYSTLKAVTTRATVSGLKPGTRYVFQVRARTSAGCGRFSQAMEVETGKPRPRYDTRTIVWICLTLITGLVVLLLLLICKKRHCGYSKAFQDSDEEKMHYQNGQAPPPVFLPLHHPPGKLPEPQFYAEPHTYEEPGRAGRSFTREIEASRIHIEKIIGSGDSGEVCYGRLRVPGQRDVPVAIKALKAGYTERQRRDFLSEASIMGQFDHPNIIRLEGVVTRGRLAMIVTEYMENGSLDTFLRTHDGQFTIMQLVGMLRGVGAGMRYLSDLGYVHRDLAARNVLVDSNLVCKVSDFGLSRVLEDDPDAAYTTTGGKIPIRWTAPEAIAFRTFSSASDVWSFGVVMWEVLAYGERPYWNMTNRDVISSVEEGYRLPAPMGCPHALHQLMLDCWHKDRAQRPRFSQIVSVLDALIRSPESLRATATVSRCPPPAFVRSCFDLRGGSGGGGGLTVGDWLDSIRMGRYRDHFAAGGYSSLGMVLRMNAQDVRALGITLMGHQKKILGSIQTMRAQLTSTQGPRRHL

[14] = target: T3, Ephrin type-A receptor 8 (Homo sapiens); details: at 10 µM
[15] = target: T4, Ephrin type-B receptor 3 (Homo sapiens) (UniProt P54753); details: at 1 µM
T4 sequence (whole entry): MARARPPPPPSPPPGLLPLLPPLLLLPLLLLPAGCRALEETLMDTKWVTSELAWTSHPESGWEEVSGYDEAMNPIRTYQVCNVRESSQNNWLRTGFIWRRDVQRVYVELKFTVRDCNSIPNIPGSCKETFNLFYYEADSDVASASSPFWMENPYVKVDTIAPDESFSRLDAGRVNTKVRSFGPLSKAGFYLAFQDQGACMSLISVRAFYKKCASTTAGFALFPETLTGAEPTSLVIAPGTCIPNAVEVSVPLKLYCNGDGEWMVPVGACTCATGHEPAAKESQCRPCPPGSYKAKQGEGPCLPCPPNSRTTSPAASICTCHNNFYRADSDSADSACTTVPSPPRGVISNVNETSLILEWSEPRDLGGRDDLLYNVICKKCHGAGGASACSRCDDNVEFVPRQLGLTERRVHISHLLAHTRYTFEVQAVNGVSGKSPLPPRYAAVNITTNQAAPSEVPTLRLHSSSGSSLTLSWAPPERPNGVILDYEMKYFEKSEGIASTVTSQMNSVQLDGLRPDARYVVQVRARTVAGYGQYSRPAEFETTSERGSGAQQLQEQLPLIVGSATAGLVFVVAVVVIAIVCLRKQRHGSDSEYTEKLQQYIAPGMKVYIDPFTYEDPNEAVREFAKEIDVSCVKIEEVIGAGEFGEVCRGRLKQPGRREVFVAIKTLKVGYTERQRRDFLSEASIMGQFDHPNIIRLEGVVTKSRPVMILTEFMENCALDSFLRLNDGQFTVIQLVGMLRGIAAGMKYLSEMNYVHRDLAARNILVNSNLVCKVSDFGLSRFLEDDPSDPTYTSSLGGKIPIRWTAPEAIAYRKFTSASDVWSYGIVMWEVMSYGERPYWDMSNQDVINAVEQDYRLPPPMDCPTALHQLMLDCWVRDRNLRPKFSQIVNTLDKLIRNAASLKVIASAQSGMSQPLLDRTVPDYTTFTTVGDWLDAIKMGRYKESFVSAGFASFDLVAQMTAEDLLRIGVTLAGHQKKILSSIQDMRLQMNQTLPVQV

[16] = target: T4, Ephrin type-B receptor 3 (Homo sapiens); details: at 10 µM

Ephrin type-A receptor 7 (Homo sapiens), sequence (Q15375 28-998 limits assumed): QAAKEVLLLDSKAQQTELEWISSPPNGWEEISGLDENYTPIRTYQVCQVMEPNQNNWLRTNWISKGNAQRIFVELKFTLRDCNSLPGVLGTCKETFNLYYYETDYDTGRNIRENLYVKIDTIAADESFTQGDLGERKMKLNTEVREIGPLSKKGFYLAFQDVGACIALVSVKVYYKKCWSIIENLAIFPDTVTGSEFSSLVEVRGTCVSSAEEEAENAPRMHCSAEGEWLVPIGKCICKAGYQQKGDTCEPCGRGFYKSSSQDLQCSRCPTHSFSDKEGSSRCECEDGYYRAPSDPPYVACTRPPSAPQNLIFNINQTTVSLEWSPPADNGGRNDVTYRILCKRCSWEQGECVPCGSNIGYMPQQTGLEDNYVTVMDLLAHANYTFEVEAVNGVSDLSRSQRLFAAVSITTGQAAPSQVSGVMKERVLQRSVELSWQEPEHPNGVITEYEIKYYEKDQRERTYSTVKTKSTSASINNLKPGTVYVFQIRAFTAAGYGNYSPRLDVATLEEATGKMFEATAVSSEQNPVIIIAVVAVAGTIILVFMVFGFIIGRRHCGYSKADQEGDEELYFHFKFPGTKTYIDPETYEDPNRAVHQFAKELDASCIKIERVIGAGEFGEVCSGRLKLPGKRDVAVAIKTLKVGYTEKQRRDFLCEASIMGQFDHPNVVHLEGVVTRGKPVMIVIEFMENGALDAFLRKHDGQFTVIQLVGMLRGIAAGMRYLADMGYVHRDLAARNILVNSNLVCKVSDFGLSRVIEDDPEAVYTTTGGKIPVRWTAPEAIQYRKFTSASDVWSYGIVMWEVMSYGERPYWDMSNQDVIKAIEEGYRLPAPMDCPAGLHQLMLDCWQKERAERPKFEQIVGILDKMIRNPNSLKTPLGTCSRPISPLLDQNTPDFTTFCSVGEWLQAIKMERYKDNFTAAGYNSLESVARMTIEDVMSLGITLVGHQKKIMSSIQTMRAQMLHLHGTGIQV
Ephrin type-A receptor 5 (Homo sapiens), sequence (P54756 whole entry): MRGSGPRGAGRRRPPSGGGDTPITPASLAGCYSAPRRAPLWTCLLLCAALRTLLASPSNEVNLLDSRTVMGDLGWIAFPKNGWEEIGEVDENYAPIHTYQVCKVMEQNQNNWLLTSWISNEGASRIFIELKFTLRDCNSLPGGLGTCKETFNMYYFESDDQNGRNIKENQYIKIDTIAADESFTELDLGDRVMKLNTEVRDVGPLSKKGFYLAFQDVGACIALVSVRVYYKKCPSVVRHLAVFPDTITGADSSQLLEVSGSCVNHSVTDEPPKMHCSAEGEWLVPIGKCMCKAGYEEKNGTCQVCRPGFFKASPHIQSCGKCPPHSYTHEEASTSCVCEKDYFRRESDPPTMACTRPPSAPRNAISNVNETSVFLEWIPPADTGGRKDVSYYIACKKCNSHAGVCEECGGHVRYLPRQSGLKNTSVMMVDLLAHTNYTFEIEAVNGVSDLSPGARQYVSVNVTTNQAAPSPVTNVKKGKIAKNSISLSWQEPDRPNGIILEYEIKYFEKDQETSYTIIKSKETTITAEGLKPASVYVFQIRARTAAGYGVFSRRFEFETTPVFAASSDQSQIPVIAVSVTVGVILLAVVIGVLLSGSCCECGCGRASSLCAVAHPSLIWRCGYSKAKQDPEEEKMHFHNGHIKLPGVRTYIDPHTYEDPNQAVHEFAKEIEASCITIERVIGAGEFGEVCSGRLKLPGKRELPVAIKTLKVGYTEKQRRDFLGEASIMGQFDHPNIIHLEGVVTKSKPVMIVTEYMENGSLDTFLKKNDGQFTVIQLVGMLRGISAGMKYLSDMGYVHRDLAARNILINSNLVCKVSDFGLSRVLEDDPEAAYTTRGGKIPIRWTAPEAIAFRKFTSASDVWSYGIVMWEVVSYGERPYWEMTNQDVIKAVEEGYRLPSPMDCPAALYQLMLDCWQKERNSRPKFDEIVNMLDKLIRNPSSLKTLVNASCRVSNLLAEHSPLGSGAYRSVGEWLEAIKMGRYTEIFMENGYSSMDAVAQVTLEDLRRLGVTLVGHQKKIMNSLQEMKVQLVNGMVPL

Work on `COc1ccc(Cl)cc1NC(=O)Nc1cc(C)nc2ccccc12` yielded a residual activity [1] of 97%, a residual activity [2] of 86% and a residual activity [3] of 83%. For the same compound, the residual activity [4] was 56%, the residual activity [5] was 88% and the residual activity [6] was 68%. For the same compound, the residual activity [7] was 96%, the residual activity [8] was 100% and the residual activity [9] was 96%. For the same compound, the residual activity [10] was 80% and the residual activity [11] was 127%.

For `CCN1/C(=C/C(C)=O)Sc2ccc(OC)cc21`, the residual activity [9] was 75% and the residual activity [10] was 69%.

For `N#C/C(=C1/Nc2ccccc2S1)c1ccnc(NCCc2cccnc2)n1`, the residual activity [12] was 123%, the residual activity [4] was 77% and the residual activity [13] was 98%. For the same compound, the residual activity [14] was 83%, the residual activity [6] was 55% and the residual activity [15] was 141% (inactive). The residual activity [16] was 74%, the residual activity [7] was 72% and the residual activity [8] was 73%. It also gave a residual activity [9] of 88%, a residual activity [10] of 61% and a residual activity [11] of 100%.
